The campaign covered roughly 310,000 compounds. About 14,000 (4.5%) showed an effect of 50% or more. The effect is printed as a negative number. Only a selection was taken, and strong results are over-represented in it overall.
target: human ether-à-go-go-related gene (hERG) potassium channel (human, UniProt Q12809); experiment: primary screen, population patch clamp on CHO cells stably expressing hERG; higher = less effect of the substance
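Note: peak tail current of the secondary pulse compared with the same well before compound.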

Chain of human ether-à-go-go-related gene (hERG) potassium channel (Q12809 whole entry, looked up): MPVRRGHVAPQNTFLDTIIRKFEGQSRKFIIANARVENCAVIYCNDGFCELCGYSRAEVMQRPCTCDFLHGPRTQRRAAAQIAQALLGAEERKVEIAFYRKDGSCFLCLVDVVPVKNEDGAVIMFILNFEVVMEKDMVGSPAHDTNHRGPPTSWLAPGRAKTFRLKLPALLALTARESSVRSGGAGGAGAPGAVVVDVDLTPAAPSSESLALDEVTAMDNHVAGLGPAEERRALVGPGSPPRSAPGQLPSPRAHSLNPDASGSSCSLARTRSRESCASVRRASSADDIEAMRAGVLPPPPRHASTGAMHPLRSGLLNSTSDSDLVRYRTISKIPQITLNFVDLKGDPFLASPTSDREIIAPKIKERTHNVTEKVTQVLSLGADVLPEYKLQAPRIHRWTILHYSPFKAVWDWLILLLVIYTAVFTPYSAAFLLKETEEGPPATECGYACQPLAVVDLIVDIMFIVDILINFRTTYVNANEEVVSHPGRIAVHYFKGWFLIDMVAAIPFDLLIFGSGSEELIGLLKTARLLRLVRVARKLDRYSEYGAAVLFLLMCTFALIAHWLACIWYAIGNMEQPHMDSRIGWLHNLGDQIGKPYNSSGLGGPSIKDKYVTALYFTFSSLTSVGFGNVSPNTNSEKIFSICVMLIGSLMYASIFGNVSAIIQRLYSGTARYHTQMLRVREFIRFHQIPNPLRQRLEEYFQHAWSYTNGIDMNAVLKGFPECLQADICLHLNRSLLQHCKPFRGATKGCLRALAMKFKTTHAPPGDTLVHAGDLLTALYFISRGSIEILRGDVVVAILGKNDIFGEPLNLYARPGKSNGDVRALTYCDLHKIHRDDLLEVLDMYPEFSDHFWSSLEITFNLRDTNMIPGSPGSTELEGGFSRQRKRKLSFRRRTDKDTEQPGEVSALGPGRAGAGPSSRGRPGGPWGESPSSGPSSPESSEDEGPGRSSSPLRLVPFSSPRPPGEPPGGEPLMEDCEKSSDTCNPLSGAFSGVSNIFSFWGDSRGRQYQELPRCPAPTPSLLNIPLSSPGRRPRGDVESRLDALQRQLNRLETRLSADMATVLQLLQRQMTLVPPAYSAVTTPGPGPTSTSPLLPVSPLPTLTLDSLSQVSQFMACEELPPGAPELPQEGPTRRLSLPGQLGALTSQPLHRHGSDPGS

| Structure (SMILES) | hERG current change (%, negative = inhibition) at 10uM [%] |
| --- | --- |
| CCN(CC)CCOC(=O)c1ccc2c(c1)OCCO2.Cl | -11.4 |
| COc1ccc(CCNC(=O)c2cc3c(=O)n4ccccc4nc3n(C3CCCCC3)c2=N)cc1OC | -76.6 |
| CC12CCC(=O)N1C(C(=O)NCc1ccc(Cl)cc1Cl)CS2 (stereo not drawn) | -0.564 |
| Cc1ccnc(SCC(=O)N2CCN(c3cccc(Cl)c3)CC2)n1 | -25.2 |
| Cl.c1coc(CNc2ncnc3ccccc23)c1 | 2.88 |
| COc1ccc(N(C(C)C(=O)N/N=C/c2ccc(OC)c(OC)c2)S(C)(=O)=O)cc1 (stereo not drawn) | 5.24 |
| Cc1cccc(OCC(=O)N2CCN(C(=O)c3ccc([N+](=O)[O-])cc3)CC2)c1 | -68.8 |
| Cc1cc(C(=O)NC2CCCN(Cc3ccc(Cl)cc3)C2)n(C)n1 (stereo not drawn) | -16 |
| CC1(C)Cn2c(nnc2-c2ccccc2)S1 | 14.1 |
| CCN(CC)Cc1c(C(=O)N/N=C(\C)c2ccncc2)nnn1-c1nonc1N | -80.3 |
| Cl.OC(COc1c(F)cc(Br)cc1F)CN1CCc2ccccc2C1 (stereo not drawn) | -72.2 |
| FC(F)Sc1ccc(-n2cc(-c3ccccc3)[n+]3c2CCC3)cc1.[Br-] | -77.9 |
| CCc1nc(N2CCN(C(=O)c3ccco3)CC2)c2c3c(sc2n1)CCCC3 | -65.3 |
| CCOc1[nH]n(-c2ccccc2)c(=O)c1C=NCC(=O)OC | -18.8 |
| CCCCn1c(SCC(N)=O)nc2c(sc3ccccc32)c1=O | -12.4 |
| Cc1ccc(-c2nc(=O)[nH]c3ccccc23)cc1 | -20 |
| O=C(CN1CCN(c2ccc(O)cc2)CC1)Nc1ccc(SC(F)F)cc1 | -74.7 |
| CCOC(=O)C1(CC2CC2)CCN(Cc2ccc(O)c(Cl)c2)CC1 | -41.6 |
| Cc1ccc(C)c(OCCCC(=O)Nc2nccs2)c1 | 12.9 |
| Cc1nc2scc(C)n2c(=O)c1S(=O)(=O)N1CCN(c2ccc([N+](=O)[O-])cc2)CC1 | -12 |
| Cc1nc(Cc2nnc(SCC(=O)Nc3c(C)cccc3C)o2)cs1 | 15.1 |
| Cc1ccc(NC(=O)C2CCC(CNC(=O)[C@@H]3Cc4ccccc4CN3)CC2)cc1 (stereo partly drawn) | -25.8 |
| CCc1c(C)sc(NC(=O)c2cc(-c3ccc(O)cc3)on2)c1C#N | 11.2 |

| Structure (SMILES) | hERG current change (%, negative = inhibition) at 10uM [%] |
| --- | --- |
| C=CCCc1ccc(C#N)c(SCc2c(C(=O)OCC)c3cc(OC(C)=O)c(Br)cc3n2C)n1 | -1.18 |
| Cn1c(N2CCN(C(=O)Nc3ccc(C(F)(F)F)cc3)CC2)nc2ccccc21 | -41.3 |
| CCOC(=O)N1CCC(NC(=O)CC(NS(=O)(=O)c2ccc(Cl)cc2)c2ccco2)CC1 (stereo not drawn) | -53 |
| O=C(CCc1nnc2ccc(N3CCCC3)nn12)Nc1ccc(F)cc1F | 8.27 |
| CC(C)C1Oc2ccccc2N(CC(=O)N(C)C2CCCCC2)C1=O (stereo not drawn) | -10.1 |
| COc1ccc(Nc2ccc(C(N)=O)cc2[N+](=O)[O-])cc1 | 7.18 |
| Cc1c(/C=N/n2cnnc2)c2ccccc2n1C | 1.25 |
| Fc1ccc(NC(=S)NC2CCN(Cc3ccccc3)CC2)cc1 | -30 |
| COc1ccc(/C=C/C(=O)OCC(=O)c2ccc3c(c2)NC(=O)CO3)c(OC)c1 | 1.6 |
| COC(=O)c1cc2n(n1)CCN(Cc1ccc(C)cc1)C2=O | 1.46 |
| Clc1ccc2c(c1)C(N1CCNCC1)Cc1ccccc1S2.O=C(O)/C=C\C(=O)O (stereo not drawn) | -54.3 |
| COc1ccc(CCNC(=O)C2CCN(C(=O)c3ccc(Cl)cc3)CC2)cc1OC | 2.77 |
| O=C(O)c1ccc(Cl)c(S(=O)(=O)Nc2ccc(OCc3ccccc3)cc2)c1 | 7.79 |
| CN(CCC#N)C(=O)CSc1nc2scc(-c3ccccc3)c2c(=O)[nH]1 | -12.6 |
| CC(=O)NC1CC2CCCC(C1)N2CC(=O)N1CCCc2ccccc21 (stereo not drawn) | -7.15 |
| CCOC(=O)c1cnn2c(C)cc(-c3ccccc3)nc12 | -10.4 |
| COc1ccc(OCC(=O)Nc2cccc(C(C)=O)c2)cc1 | -7.29 |
| CC(C)C(=O)NNC(=O)c1csc(CS(=O)(=O)c2ccc(Cl)cc2)n1 | -1.62 |
| CC(=O)Nc1ccc(NC(=O)c2ccc(N(Cc3ccccc3C)S(C)(=O)=O)cc2)cc1 | -7.68 |
| O=C(NCCCN1CCOCC1)c1ccc(CSCc2cccc(Cl)c2)o1 | -64.4 |
| CCOC(=O)c1sc2nc(NC(=O)C(C)(C)C)sc2c1C | -11.7 |
| Cc1nc(Cc2nnc(SCC(=O)N(C)c3ccccc3)o2)cs1 | 15.9 |
| Cc1ccccc1NC(=S)N(CCN(C)C)C(C)c1ccccn1 (stereo not drawn) | -8.78 |

| Structure (SMILES) | hERG current change (%, negative = inhibition) at 10uM [%] |
| --- | --- |
| COc1ccc(Cl)cc1C(=O)Nc1ccncc1 | -26.2 |
| CC(SCc1ccccc1)C(=O)NC1CCCC1 (stereo not drawn) | 3.27 |
| O=C(CN1C(=O)NC(Cc2c[nH]c3ccccc23)C1=O)Nc1ccc(F)c(F)c1F (stereo not drawn) | -5.36 |
| COc1ccc(N(C)S(=O)(=O)c2cccc(C(=O)Nc3nc(C)c(C(C)=O)s3)c2)cc1 | 7.14 |
| Cc1ccc(NC(=O)c2ccccc2NS(=O)(=O)c2ccc(Cl)s2)cc1S(=O)(=O)N1CCOCC1 | 0.321 |
| CCN(CC)c1ccc2c(C)c(CN3CCOCC3)c(=O)oc2c1 | -11.1 |
| Cl.O=C(c1ccco1)N1CCN(C(c2ccc(F)cc2)c2nnnn2Cc2cccs2)CC1 (stereo not drawn) | -57 |
| CC1CC(C)CN(S(=O)(=O)c2ccc(NC(=S)NC(=O)c3ccccc3)cc2)C1 (stereo not drawn) | 8.01 |
| Cc1c(NC(=O)c2ccc([N+](=O)[O-])o2)cccc1-c1nc2ncccc2o1 | -11.8 |
| CCCn1c2ccccc2c2cnn(CC(=O)NCCCN3CCCCC3CC)c(=O)c21 (stereo not drawn) | -62.2 |
| CCc1ccc(OCCCC(=O)NCc2ccco2)cc1 | 1.95 |
| CCC(C)NC(=O)CSC1=Nc2ccccc2C2=NC(CC(=O)NCc3ccc(F)cc3)C(=O)N12 (stereo not drawn) | -11.4 |
| O=S(=O)(c1ccc(SCc2ccc(Cl)cc2)nc1)N1CCCC1 | -8.21 |
| O=C(COC(=O)c1c[nH]c2ccccc12)Nc1ccc([N+](=O)[O-])cc1 | -0.338 |
| C=CCNC(=S)NNC(=O)CCC(O)CCCCC (stereo not drawn) | 16.4 |
| CC(C)C(c1nnnn1Cc1cccs1)N1CCN(C(=O)c2ccco2)CC1 (stereo not drawn) | -31.6 |
| O=C(NCc1ccncc1)/C(=C/c1cccc([N+](=O)[O-])c1)NC(=O)c1ccccc1 | -71 |
| CCOC(=O)CNC(=O)CSc1nnc(-c2cccc(C)c2)n1-c1ccc(OC)cc1 | -62 |
| COc1ccc(/C=N/n2c(=O)[nH]c3c([nH]c4ccc(Cl)cc43)c2=O)cc1CN1CCCCC1 | -13 |
| CC(COc1ccccc1)N1CCC(CO)(CCc2ccccc2)CC1 (stereo not drawn) | -80.3 |
| COc1ccc(CC(=O)NCC2CCCN(Cc3cccc(SC)c3)C2)cc1 (stereo not drawn) | -34.6 |
| Cc1ccc(CNc2nc3ccccc3n3cnnc23)cc1 | -6.53 |
| c1csc(-c2nc(N3CCOCC3)c3ccccc3n2)c1 | -10.1 |

| Structure (SMILES) | hERG current change (%, negative = inhibition) at 10uM [%] |
| --- | --- |
| COc1ccc(N(CC(=O)NCC2CCCO2)S(=O)(=O)c2ccc(C)cc2)cc1OC (stereo not drawn) | -3.96 |
| CCN(CC)S(=O)(=O)c1ccc(Oc2cccc(C(C)=O)c2)nc1 | -65.5 |
| COc1ccc(C(=S)N2CCCC2)cc1Br | -7.39 |
| Cc1nc(Nc2cccc(O)c2)c2c3c(sc2n1)CCC3 | -1.85 |
| COc1ccc(C(CC(=O)O)NC(=O)COc2cc(C)ccc2C)cc1OC (stereo not drawn) | 21.2 |
| COc1ccccc1NS(=O)(=O)c1cc(C(=O)NCC(c2ccc(F)cc2)N2CCOCC2)ccc1C (stereo not drawn) | -19.1 |
| CC1Nc2ccccc2C(=O)N1NC(=O)c1ccc(Br)cc1 (stereo not drawn) | -9.66 |
| Cc1cc2c(cc1C)C(=O)NC(C)(C)C2 | 8.73 |
| O=C(NC(=O)N1CCN(c2ccc([N+](=O)[O-])cn2)CC1)c1ccccc1F | -24.5 |
| O=C(c1ccc2c(c1)OCCO2)C1CCN(C(=O)c2ccc(F)c(F)c2)CC1 | -15.7 |
| Cc1ccc(-c2nnc(NCc3nc4ccccc4[nH]3)c3ccccc23)cc1S(=O)(=O)N1CCCCC1.Cl | -7.08 |
| COc1ccc(COCC(O)CN2CCC(C(N)=O)CC2)cc1OC (stereo not drawn) | -7.47 |
| COc1ccc(OC)c(C2=NS(=O)(=O)N(C)C(C(=O)NCc3cccs3)=C2)c1 | -28 |
| Cn1sc(NC(=O)c2ccc(Cl)cc2)nc1=O | 7.93 |
| N#C/C(=C\c1ccc(-c2nc3ccccc3s2)o1)C(N)=O | 5.03 |
| CCOC(=O)N1CCN(C(=O)c2cc3cc(F)ccc3[nH]2)CC1 | -19.8 |
| O=C(NCc1ccc(F)cc1)C1Cc2ccccc2CN1C(=O)c1ccco1 (stereo not drawn) | -42.1 |
| O=C(CCc1nc2sc3c(c2c(=O)[nH]1)CCCC3)Nc1ccccc1Cl | 7.93 |
| CCOc1cc(CNC(C)(C)CO)cc(Br)c1OCc1ccc(Cl)cc1Cl | -12.1 |
| O=c1oc2ccccc2c2c1ncn2CCN1CCOCC1 | -8.76 |
| O=C(NC(=S)NCc1ccc(-c2nc3ccccc3s2)cc1)c1ccco1 | 34 |
